Test systems include SR leukemia; RPMI-8226 leukemia; OVCAR-8 ovarian; OVCAR-5 ovarian; IGROV1 ovarian; OVCAR-3 ovarian; HS 578T breast; NCI/ADR-RES ovarian; T-47D breast; BT-549 breast; MDA-MB-435 melanoma; SW-620 colon; MCF7 breast; HCT-116 colon; HCC-2998 colon; KM12 colon; OVCAR-4 ovarian; SK-OV-3 ovarian.
Common to all, as to assay: NCI-60 one-dose screen, 48 h (100 = growth as untreated, 0 = no growth, -100 = all killed)
Holding throughout (settings): 10 µM unless noted

The panel holds about 83,000 compounds, 20% with a hit somewhere; the sample as a whole holds those more often.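 Values shown are percent growth following 48 h exposure of cells in 96-well plates to a single concentration of compound; below 10 was considered active.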 Values without a mark were called inactive. Activity calls are given as the source filed them.

Regarding `CCOC(=O)c1nn(-c2ccc(C)cc2)c(=O)c2c(N)c(C#N)c(-c3ccc(OC)cc3)cc12`, the growth in the test with SR leukemia is 127%; in the test with RPMI-8226 leukemia it was 98.6%; in the test with OVCAR-8 ovarian, 101%; in the test on OVCAR-5 ovarian it was 94.3%; with IGROV1 ovarian, 80.2%; with OVCAR-3 ovarian it was 108%. The growth in the test on HS 578T breast was 90.1%; in the test on NCI/ADR-RES ovarian it was 106%; in the test on T-47D breast it was 102%; in the test with BT-549 breast, 130%; in the test on MDA-MB-435 melanoma it was 106%; in the test on SW-620 colon, 94.4%. The growth in the test with MCF7 breast is 95.5%; in the test with HCT-116 colon it was 99.4%; in the test with HCC-2998 colon, 110%; in the test on KM12 colon, 95.5%.
Consider `C[C@H]1[C@H](C)CC[C@]2(COC(=O)c3cccnc3)CC[C@]3(C)C(=CC[C@@H]4[C@@]5(C)CCCNC(C)(C)[C@@H]5CC[C@]43C)[C@H]12`, for which the growth in the test with SR leukemia was -8.33% (active); in the test with OVCAR-8 ovarian, 86.2%; in the test on OVCAR-5 ovarian, 90.9%; in the test with OVCAR-4 ovarian it was 70.5%; in the test with SK-OV-3 ovarian, 92.5%; with IGROV1 ovarian, 65%. The growth was 68.4% with OVCAR-3 ovarian; 78.8% with HS 578T breast; 88.5% with NCI/ADR-RES ovarian; 61% in the test with T-47D breast; 76.5% with BT-549 breast; 68.5% with MDA-MB-435 melanoma. Besides, the growth in the test with SW-620 colon is 39.1%; in the test on MCF7 breast it was 67.3%; in the test on HCT-116 colon, 33.5%; in the test on HCC-2998 colon, 49.6%; in the test with KM12 colon, 68.9%.
Take `CC1=CC(=O)CC(C)(C)[C@@]1(O)/C=C/C(C)=C\C(=O)O`: the growth with SR leukemia was 0.555% (active); in the test with RPMI-8226 leukemia it was -28.4% (active); with OVCAR-8 ovarian, -11.9% (active); in the test on OVCAR-5 ovarian, -25% (active); with SK-OV-3 ovarian, -22% (active); in the test with IGROV1 ovarian, -12.5% (active). Moreover, the growth with OVCAR-3 ovarian was -19.5% (active); with HS 578T breast, -8.17% (active); in the test with NCI/ADR-RES ovarian, -15.6% (active); in the test on T-47D breast, -22.7% (active); in the test with BT-549 breast it was -22.4% (active); in the test on MDA-MB-435 melanoma, -70.7% (active). For the same molecule, the growth with SW-620 colon is 0.826% (active); in the test with MCF7 breast, -14.6% (active); with HCT-116 colon, -34% (active); in the test on HCC-2998 colon, -52.1% (active); with KM12 colon, 3.82% (active).
As to `CC(=O)c1ccc(NC(=O)COc2ccc(C3SCC(=O)N3c3ccc(Br)cc3)cc2)cc1` (stereo not drawn), the growth was 77% with SR leukemia; 89.6% in the test on RPMI-8226 leukemia; 97.5% in the test with OVCAR-8 ovarian; 102% with OVCAR-5 ovarian; 105% in the test with SK-OV-3 ovarian; 89.7% with IGROV1 ovarian. Besides, the growth with OVCAR-3 ovarian is 121%; with HS 578T breast it was 100%; in the test with NCI/ADR-RES ovarian, 92.6%; with T-47D breast, 88.7%; in the test on BT-549 breast, 95.7%; in the test on MDA-MB-435 melanoma it was 102%. Moreover, the growth in the test with SW-620 colon was 110%; in the test with MCF7 breast, 89.6%; with HCT-116 colon, 91%; in the test on KM12 colon it was 98.2%.
`O=C(NCCCNc1cc(-c2cn(-c3ccccc3)nc2-c2cccc(O)c2)ccn1)Nc1cccc(C(F)(F)F)c1`: the growth in the test with SR leukemia is 30.2%; with RPMI-8226 leukemia, 4.35% (active); in the test on OVCAR-8 ovarian, 56.1%; with OVCAR-5 ovarian, 56%; with SK-OV-3 ovarian it was 57.5%; in the test with IGROV1 ovarian it was 44.2%. The growth in the test on OVCAR-3 ovarian is 49.6%; with HS 578T breast, 7.27% (active); in the test with NCI/ADR-RES ovarian it was 48.1%; in the test on T-47D breast it was 39.2%; in the test on BT-549 breast, 68.8%; with MDA-MB-435 melanoma, 31.7%. Besides, the growth with SW-620 colon is 12.4%; in the test with MCF7 breast, 23.7%; in the test with HCT-116 colon, 23.1%; with HCC-2998 colon it was -34.7% (active); in the test on KM12 colon, 10.7%.
With `O=C(NNc1nc2cc(F)ccc2n2cncc12)c1cnccn1`, the growth was 17% in the test with SR leukemia; 25.4% with RPMI-8226 leukemia; 21% with OVCAR-8 ovarian; 50% in the test with OVCAR-5 ovarian; 28.4% with SK-OV-3 ovarian; 27.6% in the test with IGROV1 ovarian. Further, the growth with OVCAR-3 ovarian is 28.2%; in the test on HS 578T breast, 71.8%; in the test with NCI/ADR-RES ovarian it was 12.2%; in the test with T-47D breast, 33.7%; with BT-549 breast, 55%; in the test with MDA-MB-435 melanoma it was 25%. In addition, the growth with SW-620 colon was 24.5%; in the test with MCF7 breast, 14.8%; in the test with HCT-116 colon it was 23%; with HCC-2998 colon, 19.9%; in the test with KM12 colon it was 20.8%.
On to `CCNC(=O)Oc1ccc(/C(=C(/C)c2ccc(Cl)cc2)c2ccc(OCCN3CCCC3)cc2)cc1`, for which the growth is 23.2% in the test on SR leukemia; 87.7% in the test with OVCAR-8 ovarian; 90.5% with OVCAR-5 ovarian; 88.6% in the test on OVCAR-4 ovarian; 106% in the test on SK-OV-3 ovarian; 78.1% in the test with IGROV1 ovarian. The growth in the test with OVCAR-3 ovarian is 99.8%; in the test on HS 578T breast it was 92.8%; in the test with NCI/ADR-RES ovarian it was 78.7%; in the test with T-47D breast it was 56.8%; with BT-549 breast, 90.4%; with MDA-MB-435 melanoma it was 89.8%. Further, the growth is 83.1% in the test with SW-620 colon; 25.3% with MCF7 breast; 53.1% in the test on HCT-116 colon; 77.4% in the test with HCC-2998 colon; 95.5% in the test on KM12 colon.
In the case of `Cc1ccc(/C=C/CC(=O)Nc2ccc(C(=O)Nc3ccc(F)cc3N)nc2)cn1`, the growth was 31.4% with SR leukemia; 8.53% (active) with RPMI-8226 leukemia; 29.1% in the test on OVCAR-8 ovarian; 38.5% in the test with OVCAR-5 ovarian; 43.9% in the test on IGROV1 ovarian; 59% in the test with OVCAR-3 ovarian. For the same molecule, the growth was 35.6% with HS 578T breast; 53.6% in the test on NCI/ADR-RES ovarian; 10.8% in the test with T-47D breast; 48.5% in the test on BT-549 breast; 18.6% in the test with MDA-MB-435 melanoma; 26.8% with SW-620 colon. Besides, the growth is 18.4% in the test with MCF7 breast, 17.7% with HCT-116 colon, 31.4% in the test on HCC-2998 colon and 49.5% in the test on KM12 colon.

(Values after PubChem BioAssay (NCI).)
